From PubChem BioAssay
Mtb betalactam = beta-lactam sensitization of Mtb H37Rv; M. tuberculosis H37Rv growth with meropenem, percent inhibition; inhibition, % at 25 µM; 330,000 compounds, 0.27% hits; call rule not given here;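 also: growth measured after seven days incubation then overnight dye step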
Rv3671c protease = Rv3671c (M. tuberculosis) protease inhibition | 320,000 compounds, 0.048% hits | AID 2606 | inhibition, % at 5.96 µM; in the data active = inhibition above about 38%;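 also: extracellular domain of Rv3671c used as enzyme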
Mtb FBA inh = inhibitors of M. tuberculosis fructose-bisphosphate aldolase; 360,000 compounds, 2.3% hits; AID 588726; inhibition, % at 1 µM; purified M. tuberculosis FBA, fluorescence read-out; P9WQA3
Target sequence (P9WQA3 whole entry, looked up): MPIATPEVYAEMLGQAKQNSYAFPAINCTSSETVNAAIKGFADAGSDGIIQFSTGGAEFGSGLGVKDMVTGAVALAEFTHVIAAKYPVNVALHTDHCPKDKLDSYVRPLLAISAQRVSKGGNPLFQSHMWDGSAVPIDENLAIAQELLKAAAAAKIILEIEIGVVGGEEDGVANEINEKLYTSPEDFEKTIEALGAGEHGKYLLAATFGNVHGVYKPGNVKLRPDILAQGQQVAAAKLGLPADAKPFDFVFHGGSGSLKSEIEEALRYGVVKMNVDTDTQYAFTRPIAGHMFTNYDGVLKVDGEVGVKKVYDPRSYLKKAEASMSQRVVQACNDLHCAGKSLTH
GDH-TPI counter-1 = inhibits GDH-TPI coupling enzymes, artifact for Mtb FBA screen. GDH-TPI coupled enzyme counterscreen, NADH absorbance. inhibition, % at 4.8 µM. 360,000 compounds, 1.2% hits. AID 588335; in the data active = inhibition above about 30%
FadD28 binding = blocks FadD28 binding to the bisubstrate probe. fluorescence polarization. inhibition, % at 12.5 µM. 360,000 compounds, 0.22% hits. AID 588549; in the data active = inhibition above about 8.5%, passing the limit was not always enough
UGM FP inh = blocks M. tuberculosis UGM enzyme; inhibition, % at 10 µM; purified UGM, fluorescence polarization probe displacement; 320,000 compounds, 0.06% hits; AID 504406; in the data active = inhibition above about 10%, passing the limit was not always enough
Mtb FBA confirm = Mtb FBA inhibition, confirmed; shares compounds with Mtb FBA inh; purified M. tuberculosis FBA, fluorescence read-out; inhibition, % at 1 µM; 5,600 compounds, 78% hits
GDH-TPI counter-2 = GDH-TPI inhibition counter-screen for FBA inhibitors. 5,600 compounds, 81% hits. inhibition, % at 1 µM. GDH-TPI coupled enzyme counterscreen, fluorescence. shares compounds with Mtb FBA inh; in the data active = inhibition above about 10%
Each line names hits and unclear results; the compound was inactive in the other large screens (follow-up assays come after a bar, where shown). Shown are actives, neighbours in structure and some others; about 3.7% of the full set was active somewhere. Rule as the data show it, unless noted: active = inhibition above about 27%; inactive = the rest.

COc1ccc(-c2ccc3nnc(SCC(=O)NCC4CCCO4)n3n2)cc1 (stereo unspecified)	Mtb FBA inh 33.6 | Mtb FBA confirm 171.7 | GDH-TPI counter-2 119.9
O=C(NN1CCOCC1)c1cc(-c2cccs2)nc2ccccc12	Mtb FBA inh 51 | Mtb FBA confirm 36 | GDH-TPI counter-2 21
O=C(c1ccc2nc3ccccc3c(=O)n2c1)N1CCN(Cc2ccc3c(c2)OCO3)CC1	Mtb FBA inh 69 | Mtb FBA confirm inactive | GDH-TPI counter-2 inactive
O=C(c1ccc2c3c(cccc13)CC2)C1CCCN(C(=O)c2ccc[n+]([O-])c2)C1 (stereo unspecified)	Mtb FBA inh 29.3 | Mtb FBA confirm active | GDH-TPI counter-2 164.9
Cc1cccc(NNC(=O)C(=O)NNc2cccc(C)c2)c1	none
COc1ccc(NC(=O)c2cc(C3CCCCN3C(=O)OCCF)on2)c(C)c1 (stereo unspecified)	none (no result: Mtb betalactam, Rv3671c protease, UGM FP inh)
CCCCn1c(NC(C)=O)c(C#N)c2nc3ccccc3nc21	Mtb FBA inh 59 | Mtb FBA confirm 96 | GDH-TPI counter-2 77
O=C1c2ccc(-c3ccc4c(c3)C(=O)N(CCCO)C4=O)cc2C(=O)N1CCCO	Mtb FBA inh 36 | Mtb FBA confirm inactive | GDH-TPI counter-2 inactive
CCOC(=O)COc1c(OC)cc(Cl)cc1C1Nc2ccccc2C(=O)N1c1ccc(F)cc1 (stereo unspecified)	Mtb FBA inh 33 | Mtb FBA confirm inactive | GDH-TPI counter-2 12
Nc1c(C(=O)Nc2ccc(Cl)cc2)sc2nc(N3CCOCC3)c3c(c12)CCCC3	Mtb FBA inh 37 | Mtb FBA confirm inactive | GDH-TPI counter-2 inactive
O=C(Nc1c(Cl)ccc2nsnc12)c1ccc([N+](=O)[O-])o1	none
CCNc1oc(/C=C/c2ccc(OCC)cc2)nc1C#N	Mtb FBA inh 29 | Mtb FBA confirm 86 | GDH-TPI counter-2 71
CCSc1nnc(NC(=O)c2c(-c3ccccc3Cl)noc2C)s1	none
C=CCNC(=O)CSc1ncc2c(n1)-c1c(csc1SC)CC2	Mtb FBA inh 99 | Mtb FBA confirm 82 | GDH-TPI counter-2 59
CC(=O)Nc1ccccc1NS(=O)(=O)c1cccc([N+](=O)[O-])c1	Mtb FBA inh 99 | Mtb FBA confirm active | GDH-TPI counter-2 175
CNc1cc(-c2cc(OC)ccc2OC)ncn1	Mtb FBA inh 84 (no result: Mtb betalactam, Rv3671c protease, UGM FP inh) | Mtb FBA confirm inactive | GDH-TPI counter-2 inactive
CCCCOc1ncnc2c1[nH]c1ccc(OCC)cc12	none
N#Cc1cnc(=S)n(-c2cc(C(F)(F)F)cc(C(F)(F)F)c2)c1N	none (no result: Mtb betalactam, Rv3671c protease, UGM FP inh)
COc1ccc(NC(=O)C(c2ccc(Cl)cc2)C(C)C)cn1 (stereo unspecified)	none
CCOC(=O)c1cnc2c(C(=O)OCC)cnn2c1N	none
O=C(Nc1ccc(S(=O)(=O)Nc2ccccn2)cc1)c1ccc(Cl)cc1Cl	none
CCCCn1nc2cc(C(=O)NCCCCc3ccccc3)ccc2c1OCC	none
CN(C)c1ccc(-c2ccnc3c2CC(C)(C(=O)NCCc2ccccc2)O3)cc1 (stereo unspecified)	Mtb FBA inh 47 (no result: Mtb betalactam, Rv3671c protease, UGM FP inh) | Mtb FBA confirm 109 | GDH-TPI counter-2 73
CC(=O)O[C@H]1[C@@H](O)[C@H](O)[C@H](Oc2c(O)c(C)c3c4c2[C@@H](C)CC[C@@H]4[C@@H](C)C[C@H]3C=C(C)C)O[C@H]1C	none
O=C1[C@H](Cc2ccccc2)NCC=CC[C@H](c2ccc(Cl)cc2)N1Cc1ccccc1	none (no result: Mtb betalactam, Rv3671c protease, UGM FP inh)
O=C(c1cccs1)N1C[C@@H](n2cc(-c3ccc(F)cc3)nn2)[C@H](O)C[C@@H]1c1ccccc1	none (no result: Mtb betalactam, Rv3671c protease, UGM FP inh)
COc1ccc(C2CC(c3ccncc3)=NN2c2ccc(S(N)(=O)=O)cc2)cc1 (stereo unspecified)	Mtb FBA inh 68 (no result: Mtb betalactam, Rv3671c protease, UGM FP inh) | Mtb FBA confirm 109 | GDH-TPI counter-2 88
CCOc1cc(C2Nc3ccccc3C(=O)N2c2ccccc2)c(Br)cc1OCC(=O)O (stereo unspecified)	Mtb FBA inh 39 | Mtb FBA confirm 105 | GDH-TPI counter-2 84
COc1ccc2c(c1)c1ncn(Cc3ccc(F)cc3)c(=O)c1n2C	Mtb FBA inh 51 | Mtb FBA confirm inactive | GDH-TPI counter-2 inactive
O=C(N/N=C/c1cccnc1)c1cc(-c2cccs2)nc2ccccc12	Mtb FBA inh 56 | Mtb FBA confirm 51 | GDH-TPI counter-2 50
O=C(c1ccc(Cl)cc1)N1CCC2(CC1)OCCO2	none
O=C1C=CC(=NN=C(c2ccccc2)c2ccccc2)C=C1	Mtb FBA inh 32 (no result: Mtb betalactam, Rv3671c protease, GDH-TPI counter-1, UGM FP inh) | Mtb FBA confirm 81 | GDH-TPI counter-2 67
Cc1c(C)c2ccc(OCC(=O)Nc3cccnc3)c(C)c2oc1=O	Mtb FBA inh 60.4 | Mtb FBA confirm inactive | GDH-TPI counter-2 inactive
COc1ccc(/C=N/Nc2ncnc3sc(C)c(C)c23)cc1	none
O=C(Nc1ccc(F)cc1)c1cc2cc(Cl)ccc2[nH]1	none
CCc1ccccc1NC(=O)COc1ccc2oc(-c3ccc(OC)cc3)cc(=O)c2c1	Mtb FBA inh 35.0 | Mtb FBA confirm 75.4 | GDH-TPI counter-2 52.2
CCOC(=O)c1sc2nc(C)nc(NCc3cccnc3)c2c1C	Mtb FBA inh 44 | Mtb FBA confirm 108 | GDH-TPI counter-2 88
COc1ccc(-c2cc(C(=O)O)c3sc(N4CCCCC4)nc3n2)cc1OC	Mtb FBA inh 94 | Mtb FBA confirm 109 | GDH-TPI counter-2 67
Cc1cc2oc(=O)cc(CN3CCCCCCC3)c2cc1Cl	none (no result: Mtb betalactam, Rv3671c protease, GDH-TPI counter-1, UGM FP inh)
Cc1ccc(C(=O)N2N=C(c3ccc(NS(C)(=O)=O)cc3)CC2c2cccs2)cc1 (stereo unspecified)	none
COc1ccc(C2CC3(O)NC(=O)C(C#N)(C3C)C2(C#N)C#N)cc1 (stereo unspecified)	none
Cc1onc(-c2ccccc2Cl)c1C(=O)Nc1cccc2cccnc12	none
O=C(NCc1ccccc1Cl)c1ccc2sc([C@@H]3O[C@H](CO)[C@H](O)[C@H](O)[C@H]3O)nc2c1	none (no result: Mtb betalactam, Rv3671c protease, UGM FP inh)
COc1ccc(CN(C(=S)Nc2ccccc2)C2CC(=O)N(c3ccc(F)cc3)C2=O)cc1 (stereo unspecified)	none
CCOC(=O)CCc1c(C)nc2c(c(C)nn2-c2ccc(C)cc2)c1C	none
CC(Oc1ccc2c3c(c(=O)oc2c1)CCCC3)C(=O)NCC(O)c1ccccc1 (stereo unspecified)	Mtb FBA inh 50 | Mtb FBA confirm 165 | GDH-TPI counter-2 117
CC1=CC=CC2=NC(=O)CC(C)(C(=O)N(CC(=O)NC3CCCC3)c3ccc(F)cc3)N12 (stereo unspecified)	Mtb FBA inh 95 | Mtb FBA confirm active | GDH-TPI counter-2 active
N#CC1=C2N=C(N)c3ccccc3N2C2=C(C(=O)CCC2)C1c1ccc(F)cc1 (stereo unspecified)	none
Cc1cc(OCC(=O)NCCCN2CCOCC2)c2c(C)cc(=O)oc2c1	Mtb FBA inh 61.1 | Mtb FBA confirm 137.7 | GDH-TPI counter-2 141.8
CCCn1nc2cc(C(=O)NC3CCc4ccccc43)ccc2c1OCC (stereo unspecified)	Mtb FBA inh 40 | Mtb FBA confirm 71 | GDH-TPI counter-2 64
COc1ccc(C2=NN(C(=S)Nc3ccccc3)C(c3ccccc3)C2)cc1 (stereo unspecified)	none
